High-throughput results as filed in PubChem BioAssay.
A selection: hits, their analogues and other compounds. The true share with any hit is near 7.4%.
NPC1 prom act: activators of NPC1 promoter; Huh7 NPC1 promoter luciferase reporter, 24 h; AID 485313; hit rate 2.4% among 320,000; Potency, µM (titrated, usually from 9.22 µM), most hits filed as activators; note: nearly all actives have a fitted effect of over 60% in size
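In 1536-well qHTS, Huh7 cells harboring an NPC1 promoter–luciferase construct received compound for 24 h; activation was quantified by luminescence following luciferase reagent addition.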
Rab9 promoter act: activators of Rab9 promoter; Huh7 Rab9 promoter-luciferase reporter, luminescence, 24 h; Potency, µM (highest dose often 9.22 µM), most hits filed as activators; hit rate 2.8% among 320,000; note: nearly all actives have a fitted effect of over 60% in size
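Cell-based reporter: Huh7 stable for Rab9 promoter-driven luciferase, plated in reduced-serum medium with 10% FBS at 1500 cells/well, compound-treated 24 h at 37 °C, luminescence read after 10 min reagent.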
SMN2 splice up: increases expression of the SMN2 splice variant; Potency, µM (doses to about 46.1 µM), most hits filed as activators; AID 1458; HEK293 SMN2-luciferase splicing reporter, luminescence, 30-36 h; hit rate 2.8% among 210,000; note: nearly all actives have a fitted effect of over 55% in size
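qHTS luciferase splicing reporter: luminescence rises when SMN2 exon 7 is included in transfected HEK293 cells. Compound exposure lasted 30-36 h at 37C, with 4.5 mM final sodium butyrate as control, followed by a ONE-Glo read.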
ELG1 genotox: inducers of genotoxicity in HEK293T ELG1-luciferase cells; HEK293T ELG1-luciferase reporter, luminescence, 16 h; Potency, µM (series often up to 46 µM), actives largely listed as activators; hit rate 1.3% among 330,000; AID 504466; note: nearly all actives have a fitted effect of over 60% in size
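HEK293T cells expressing luciferase-tagged ELG1 were treated with compound or DMSO for 16 hr at 37°C. Luciferase activity was then read after 30 min with ONE-Glo at room temperature; rising signal flags genetic stress.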
FLuc counter: counter-screen for miR-21 project: firefly luciferase inhibitors or activators; P08659; purified FLuc, Km substrates, luminescence inhibition; Potency, µM (highest dose often 57.5 µM), usual class: inhibitors; hit rate 6.9% among 360,000; AID 588342; note: nearly all actives have a fitted effect of over 55% in size
Target sequence (P08659 whole entry, looked up): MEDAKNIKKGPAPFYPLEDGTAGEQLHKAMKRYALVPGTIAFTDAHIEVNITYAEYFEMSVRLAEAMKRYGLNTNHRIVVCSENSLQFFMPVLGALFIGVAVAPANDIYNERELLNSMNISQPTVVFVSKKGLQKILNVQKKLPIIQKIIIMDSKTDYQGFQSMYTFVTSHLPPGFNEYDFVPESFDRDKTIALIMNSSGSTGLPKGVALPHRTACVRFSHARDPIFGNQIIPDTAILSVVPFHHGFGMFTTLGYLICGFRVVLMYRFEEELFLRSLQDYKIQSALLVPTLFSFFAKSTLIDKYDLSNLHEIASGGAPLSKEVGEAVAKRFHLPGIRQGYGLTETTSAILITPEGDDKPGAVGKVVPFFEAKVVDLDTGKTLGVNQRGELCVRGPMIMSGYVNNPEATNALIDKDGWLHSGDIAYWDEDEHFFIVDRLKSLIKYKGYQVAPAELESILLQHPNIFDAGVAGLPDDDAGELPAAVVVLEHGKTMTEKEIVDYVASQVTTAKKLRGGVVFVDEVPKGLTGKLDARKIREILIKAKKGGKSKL
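Purified P. pyralis luciferase (10nM final) with 10uM D-luciferin and 10uM ATP (Km levels) in 50mM Tris acetate pH 7.5, 10mM Mg acetate, 0.01% Tween-20, 0.05% BSA; qHTS 6-point titration, ~60 µM downward; luminescence read.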
A number is an active result; n = inactive; u = inconclusive; x = no result shown; [ ] = another dose, or the depositor's remark. Calls come from the whole dose curve; as a rule, active = well fitted curve in the direction sought with a large enough effect; inconclusive = small, poorly fitted or top-dose-only effect, or another doubt; inactive = no such curve, though single readings can be large; an effect the other way counts as inactive or inconclusive.

SMILES	NPC1 prom act	Rab9 promoter act	SMN2 splice up	ELG1 genotox	FLuc counter
Cc1ccc(C2CCN(C(=O)Nc3ccc(Cl)c(Cl)c3)C2)cc1 (centres undefined)	x	x	x	x	4.78µM
CCOc1ccc(NC(=O)CN(C)C(=O)CN2C(=O)c3ccc([N+](=O)[O-])cc3C2=O)cc1OCC	n	n	x	n	n
COc1ccc(/C=C/C(=O)Nc2ccc(OC)cc2[N+](=O)[O-])cc1	n	n	n	n	n
COc1ccc2[nH]cc(CCNC(=O)CS(=O)(=O)Cc3ccccc3)c2c1	n	n	x	n	n
Cc1cc(C)nc(-n2nc(C)c(Sc3ccc(F)cc3)c2N)n1	2.5µM	3.5µM	16µM	u	11µM
O=C(N/N=C/c1ccc(OCc2ccccc2)cc1)c1ccncc1	n	n	16µM	u	n
CCn1c(SCC(=O)Nc2nccs2)nnc1-c1ccc(S(=O)(=O)N2CCCCCC2)cc1	n	n	n	n	n
O=C(/C=C/c1ccccc1)Nc1ccc2c(c1)OCCO2	0.501µM	0.447µM	1.12µM	u	0.213µM
CCOC(=O)N1CCN(S(=O)(=O)c2ccc(C(=O)Nc3nnc(CC)o3)cc2)CC1	n	n	3.5µM	n	n
CCCCN=C1NN=C(c2cccc([N+](=O)[O-])c2)CS1	n	n	n	u	u
O=C(O)c1ccc(NNC(=S)Nc2cc(C(F)(F)F)ccc2Cl)cc1	n	n	x	18.3µM	23.9µM
CCn1c(NCc2ccc(OC)c(OC)c2)nc2ccccc21	x	x	n	x	n
CC(=O)Nc1cccc(-c2csc(Nc3ccccn3)n2)c1	1.3µM	1.1µM	11µM	u	1.5µM
CC(/C=C/c1ccc2c(c1)OCO2)=N\NC(=O)c1cccc([N+](=O)[O-])c1	n	n	n	n	n
c1ccc(C2=Nc3ccccc3SC2c2nc3ccccc3[nH]2)cc1 (centres undefined)	x	x	u	x	17µM
CC(C)Cc1nnc(NC(=O)c2cc3c(s2)CCC3)s1	3.55µM	3.16µM	x	n	u
Cc1c(C)c2ccc(OCC(=O)Nc3ccc(S(N)(=O)=O)cc3)c(C)c2oc1=O	n	n	x	n[9.26 µM]	n
O=C(O)c1ccc(COc2ccc3ccccc3c2)o1	u	u	x	u	19µM
Cc1ccc2oc(=O)n(CCCOc3ccccc3C)c2c1	n	n	x	n	u
Cc1ccc(C(=O)NC2CCCCCCC2)c(Cl)c1	0.316µM	0.316µM	x	1.46µM	0.757µM
CCOC(=O)C(C)Sc1ncc(-c2ccccc2)cn1 (centres undefined)	n	n	n	n	21.3µM
CCOc1cc(/C=N/Nc2nncc(-c3ccccc3)n2)ccc1O	n	n	n	n	n
O=C(Nc1ccc(O)cc1)/C(=C\C=C\c1ccccc1)NC(=O)c1ccccc1	n	n	x	n	9.5µM
COc1ccc(-c2nc3ccccn3c2NCc2ccc3c(c2)OCO3)cc1	u	u	14µM	n	4.8µM
CSc1ccccc1C(=O)N(CC1CCCO1)c1c(N)n(Cc2ccccc2)c(=O)[nH]c1=O (centres undefined)	n	n	x	n	n
SMILES	NPC1 prom act	Rab9 promoter act	SMN2 splice up	ELG1 genotox	FLuc counter
CC(=O)c1cccc(NS(=O)(=O)c2ccc(NC(=O)N3CCCCC3)cc2)c1	n	n	x	n	n
COc1ccccc1-[n+]1c(C)cc(/C=C2\Sc3ccccc3N2C)cc1C	n	n	x	n	2.4µM
Cc1cccc(/C=C2\Sc3ccc(C(=O)N4CCC(C(N)=O)CC4)cc3N(C)C2=O)c1	n	n	x	n	19µM
Cc1cc(/C=C2/SC(=S)N(c3ccc([N+](=O)[O-])cc3)C2=O)c(C)n1-c1cccnc1	n	n	n	n	n
O=C1CCCCCN1Cc1nnc(SCc2nc3ccccc3s2)n1-c1ccccn1	n	u	n	u	7.57µM
Cc1ccc2nc(SCC(=O)c3cc(C)n(C)c3C)[nH]c2c1	n	n	n	n	n
Cc1csc(NC(=O)c2cnc3ccccc3n2)n1	u	u	x	u	2.4µM
O=C(c1ccc(F)cc1)n1ccc(-c2cnc(-c3ccccc3)s2)n1	1µM	0.708µM	12.6µM	0.82µM	u
Cc1ccc(-c2nnc(CSc3nnc(C)s3)o2)cc1	u	u	n	u	u
CCN(CC)c1nc2ccccc2nc1C(=O)Nc1cc(OC)c(OC)c(OC)c1	x	x	x	x	n
CC(C)(C)C1CCc2c(sc3c2C(=O)NC(c2ccco2)N3)C1 (centres undefined)	u	2.5µM	13µM	n	3µM
COc1ccc(S(=O)(=O)N2CCN(C(=O)c3c(C)nn(-c4ccccc4)c3C)CC2)cc1	n	n	x	n	n
CC1CCc2c(sc(NC(=O)Cn3nc(C(=O)O)c4ccccc4c3=O)c2C#N)C1 (centres undefined)	n	n	x	n	12µM
N/C(=N\OC(=O)CCCc1ccccc1)c1cccnc1	n	n	n	n	17µM
Clc1ccc2[nH]cc(-c3nnnn3-c3ccccc3)c2c1	n	n	n	n	24µM
O=C(NNS(=O)(=O)c1ccc(Cl)cc1)c1cnn(-c2ccccc2)c1-n1cccc1	n	n	n	n	n
CCn1cc(C(=O)Nc2cccc(C(=O)OC)c2)c(=O)c2ccc(C)nc21	n	n	n	n	n
